# Measurements reported in PubChem BioAssay (Tox21).
# Results filed as inconclusive are left out. Where a call stands in place of a potency, no number is given. The source made the active and inactive calls. Calls come from the whole dose curve.
# Experiment: p53 small molecule agonists, cell-based qHTS assay with rat liver microsomes (AID 1963578)
# Details: HCT-116 p53RE-bla, beta-lactamase ratio, 16 h; series mostly up to 66 µM
# Description: U.S. Tox21 Program National Center for Advancing Translational Sciences [NCATS] Division of Preclinical Innovation [DPI] U.S. Environmental Protection Agency [EPA] National Institutes of Environmental Health Sciences [NIEHS] National Toxicology Program [NTP] U.S. Food and Drug Administration [FDA] Tox21 Assay Overview: p53, a tumor suppressor protein, is activated following cellular insult, including DNA damage and other cellular stresses. The activation of p53 regulates cell fate by inducing DNA repair, cell cycle arrest, apoptosis, or cellular senescence. The activation of p53, therefore, is a good indicator of DNA damage and other cellular stresses. […] The activation of the reporter gene under culture conditions can be detected by fluorescence intensity. This cell line was used to screen the Tox21 10K compound library in the condition of presence of rat liver microsomes and to identify agonists that activate the p53 signaling pathway after in vitro metabolic activation (Ooka et al., Archive of Toxicology 96:1975-1987, 2022).
# Tox21 Assay Protocol Summary: The p53RE-bla cells were dispensed at 4,000cells/3ul/well in 1536-well black-clear bottom plates. After the assay plates were incubated at 37 C, 5% CO2 incubator for 5 hours, 23 nL of compounds dissolved in DMSO, positive controls or DMSO only was transferred to the assay plate. Following compound addition, 3 uL of rat liver microsomes (Molecular Toxicology, Boone, NC) at final concentration of 0.5 mg/mL and 1uL of Beta-Nicotinamide adenine dinucleotide 2-phosphate (NADPH) at final concentration of 0.5 mg/mL were transferred to the assay plate. The plates were incubated at 37 C for 16 hours. 1 uL of LiveBLAzer detection mixture was added to each well and the plates were incubated at room temperature in the dark for 2 h.
row,SMILES,Potency
1,Oc1ccccc1Br,inactive
2,[F][Sn]([c]1ccccc1)([c]1ccccc1)[c]1ccccc1,inactive
3,O=C(O)C(F)(F)C(F)(F)C(F)(F)C(F)(F)C(F)(F)F,inactive
4,OC(Cn1cncn1)(c1ccc(F)cc1)c1ccccc1F (stereo not given),inactive
5,Oc1c(Cl)c(Cl)cc(Cl)c1Cl,inactive
6,CCCCC(CC)COC(=O)c1ccccc1C(=O)OCC(CC)CCCC (stereo not given),inactive
7,O=C(OC1CCCCC1)c1ccccc1C(=O)OC1CCCCC1,inactive
8,CN,inactive
9,Nc1cc(Cl)ccc1O,inactive
10,Oc1ccc(C2(c3ccc(O)cc3)CCCCC2)cc1,inactive
11,O=NN1CCN(N=O)CC1,inactive
12,CNC(C)Cc1ccc2c(c1)OCO2 (stereo not given),inactive
13,CCCCCCC[CH2][Sn]([Cl])([Cl])[CH2]CCCCCCC,inactive
14,CC1(C)C(C(=O)OC(C#N)c2cccc(Oc3ccccc3)c2)C1(C)C (stereo not given),inactive
15,O=C(O)COc1nc(Cl)c(Cl)cc1Cl,inactive
16,C=CCc1ccc(OC(=O)Cc2ccccc2)c(OC)c1,inactive
17,CC(C)[C@@H](C(=O)O[C@@H](C#N)c1cccc(Oc2ccccc2)c1)c1ccc(Cl)cc1,inactive
18,CC(=O)C(Cl)C(=O)N(C)C (stereo not given),inactive
19,CC[C@@H](CO)NC(=O)[C@@H]1C=C2c3cccc4c3c(cn4C)C[C@H]2N(C)C1,inactive
20,CC(=O)[O][Sn]([c]1ccccc1)([c]1ccccc1)[c]1ccccc1,inactive

row,SMILES,Potency
1,NC(=S)C(N)=S,inactive
2,COc1cccc2c1cc([N+](=O)[O-])c1c(C(=O)O)cc3c(c12)OCO3,inactive
3,CCOc1cc(OP(=S)(OC)OC)nc(CC)n1,inactive
4,CC(C)COP(=O)(OCC(C)C)OCC(C)C,inactive
5,CCCC[N+]1(C)[C@@H]2CC(OC(=O)[C@H](CO)c3ccccc3)C[C@H]1[C@@H]1O[C@@H]12 (stereo not given in full),inactive
6,CC(Cl)C(C)Cl (stereo not given),inactive
7,C=CCOC(=O)C(C)(C)OC(=O)c1cc(-n2c(=O)cc(C(F)(F)F)n(C)c2=O)ccc1Cl,inactive
8,CC(Cc1ccccc1)NCCn1cnc2c1c(=O)n(C)c(=O)n2C (stereo not given),inactive
9,CCCN(CCCl)c1c([N+](=O)[O-])cc(C(F)(F)F)cc1[N+](=O)[O-],inactive
10,Nc1n[nH]c(N)n1,inactive
11,CO/C=C(/C(=O)OC)c1ccccc1COc1cccc(C(F)(F)F)n1,inactive
12,Oc1ccc(C2(c3ccc(O)cc3)c3ccccc3-c3ccccc32)cc1,inactive
13,COC(=O)N(C(=O)N1COC2(C(=O)OC)Cc3cc(Cl)ccc3C2=N1)c1ccc(OC(F)(F)F)cc1 (stereo not given),inactive
14,O=[N+]([O-])c1ccc(Nc2ccccc2)cc1,inactive
15,CCCN(CCC)CCc1c[nH]c2ccccc12,inactive
16,Oc1ccc(I)cc1,inactive
17,N[C@@H]1C[C@H]1c1ccccc1,inactive
18,ClC(Cl)(Cl)Cl,inactive
19,CC(C)[C@H](C(=O)OC(C#N)c1cccc(Oc2ccccc2)c1)c1ccc(OC(F)F)cc1 (stereo not given in full),inactive
20,CC(C)(C)NCC(O)c1ccccc1Cl (stereo not given),inactive
